The results in this text go back to PubChem BioAssay (NCATS).

Where “and” joins values, the source holds several entries; their conditions need not be identical. Equal values may be shown once. Inconclusive results are not listed. Calls of active or inactive are those of the source. Calls follow the shape of the dose curve; as a rule, active = well fitted curve in the direction sought with a large enough effect; inconclusive = small, poorly fitted or top-dose-only effect, or another doubt; inactive = no such curve, though single readings can be large; an effect the other way counts as inactive or inconclusive.

The nature of experiment [1]: Viability qHTS for spleen associated tyrosine kinase inhibitor (SYKi) drug resistant MV4-11 cells (AID 1963824). Also: nearly all actives have a fitted effect of over 35% in size. The essentials:
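SYK-inhibitor-resistant MV4-11 AML cells were seeded at 500 per well onto compound and cultured 72 hours (37 °C, 5% CO2). CellTiter-Glo was then added, and after 10 min at room temperature, luminescence gave viability.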

Experiment [2] can be described thus: Quantitative highthroughput screen to assess conditional lethalithy of NOMO1 cells grown in RPMI1640 with untreated serum (RPMI+s) (AID 1963876). Also: nearly all actives have a fitted effect of over 35% in size. The essentials:
(§1)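 Each medium arm—HPLM with 10% dialyzed FBS, or RPMI1640 with 5 mM glucose and 10% untreated or dialyzed FBS—was screened against an 11-point, 3-fold compound titration for 48 h at 37 °C, with CellTiter-Glo luminescence as endpoint.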

Experiment [3] in a line: Quantitative highthroughput screen to assess conditional lethalithy of NOMO1 cells grown in RPMI1640 with dialyzed fetal bovine serum (RPMI+ds) (AID 1963877). Also: nearly all actives have a fitted effect of over 30% in size. As to Viability: series mostly up to about 46 µM. The method, boiled down: as §1
The nature of experiment [4]: Quantitative highthroughput screen to assess conditional lethalithy of NOMO1 cells grown in Human Plasma-Like Medium with dialyzed fetal bovine serum (HPLM+ds) (AID 1963878). Also: nearly all actives have a fitted effect of over 35% in size. The method, boiled down: as §1
The nature of experiment [5]: Quantitative highthroughput screen to assess conditional lethalithy of P12 Ichikawa cells grown in Human Plasma-Like Medium with dialyzed fetal bovine serum (HPLM+ds) (AID 1963879). Also: nearly all actives have a fitted effect of over 35% in size. As to Viability: series mostly up to about 46 µM. The following applies: Potency: viability. The method, boiled down:
as §1

Experiment [6] in a line: Quantitative highthroughput screen to assess conditional lethalithy of P12 Ichikawa cells grown in RPMI1640 with dialyzed fetal bovine serum (RPMI+ds) (AID 1963880). Also: nearly all actives have a fitted effect of over 35% in size. The following applies: Potency: P12-Ichikawa viability. The essentials:
as §1

Experiment [7] can be described thus: Quantitative highthroughput screen to assess conditional lethalithy of P12 Ichikawa cells grown in RPMI1640 with untreated serum (RPMI+s) (AID 1963881). Also: nearly all actives have a fitted effect of over 35% in size. As to Viability: series mostly up to about 46 µM. The note with it: Potency: viability. The method, boiled down:
as §1

The nature of experiment [8]: Quantitative highthroughput screen to assess conditional lethalithy of SEM cells grown in Human Plasma-Like Medium with dialyzed fetal bovine serum (HPLM+ds) (AID 1963882). Also: nearly all actives have a fitted effect of over 35% in size. As to Viability: series mostly up to about 46 µM. The essentials: as §1
Experiment [9] in a line: Quantitative highthroughput screen to assess conditional lethalithy of SEM cells grown in RPMI1640 with unreated serum (RPMI+s) (AID 1963883). Also: nearly all actives have a fitted effect of over 35% in size. The method, boiled down: as §1
Experiment [10] is described as follows: Quantitative highthroughput screen to assess conditional lethalithy of SEM cells grown in RPMI1640 with dialyzed fetal bovine serum (RPMI+ds) (AID 1963884). Also: nearly all actives have a fitted effect of over 35% in size. The method, boiled down:
as §1

Experiment [11] in a line: Cellular viability qHTS for adrenocortical cancer (ACC) cell line SW-13 (AID 1963989). Also: nearly all actives have a fitted effect of over 65% in size. The following applies: SW-13 ACC cells viability, CellTiter-Glo, 48 h; activity (max response): active compounds read low. The method, boiled down: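 Here, serum-free SW-13 cultures were dosed up to 46 uM. Following 48 h, ATP-dependent luminescence (CellTiter-Glo) reported viable cells, and logistic modeling produced IC50 values.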
On the technique in general: Quantitative high-throughput screening tests each substance at several concentrations.

Experiment [12] is described as follows: Cellular viability qHTS for adrenocortical cancer (ACC) cell line NCI-H295R (AID 1963990). Also: nearly all actives have a fitted effect of over 60% in size. The method, boiled down: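 Viability of NCI-H295R after 48 h of treatment (final up to 46 uM) measured through cellular ATP luminescence.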
Potency is read from the fitted curve at half-maximal effect.

Consider `CN1C(=O)c2sccc2N(C)c2nc(Nc3ccc(S(N)(=O)=O)cc3)ncc21`, for which the Potency is 468 nM (active) in experiment [1]; 10500 nM (active) in [2]; 13200 nM (active) in experiment [3]; 9330 nM (active) in experiment [4]; 2630 nM (active) in experiment [5]; 2340 nM (active) in experiment [6]. Besides, the Potency is 2630 nM (active) in experiment [7]; 2630 nM (active) in [8]; 2340 nM (active) in experiment [9]; 2340 nM (active) in [10]; 20000 nM (active) in [11].
Take `COc1ccc(-c2nc(N3CCOCC3)c3sc(CN(C)c4ncc(C(=O)NO)cn4)cc3n2)cn1`: the Potency is 9.3 nM (active) in experiment [1]; 20.9 nM (active) in experiment [2]; 23.5 nM (active) in [3]; 16.6 nM (active) in experiment [4]; 20.9 nM (active) in experiment [5]; 23.5 nM (active) in [6]. Further, the Potency in experiment [7] was 18.7 nM (active); in experiment [8] it was 11.8 nM (active); in experiment [9] it was 7.4 nM (active); in [10] it was 13.2 nM (active); in experiment [11], 355 nM (active); in experiment [12] it was 89.1 nM (active).
For the molecule `CN(NC(=O)CC(=O)NN(C)C(=S)c1ccccc1)C(=S)c1ccccc1`, the Potency was 46.1 nM (active) and 4.2 nM (active) in experiment [1]; 66 nM (active) in experiment [2]; 58.8 nM (active) in experiment [3]; 66 nM (active) in experiment [4]; 83.1 nM (active) in experiment [5]; 74.1 nM (active) in experiment [6]. Moreover, the Potency was 74.1 nM (active) in experiment [7], 37.1 nM (active) in experiment [8] and 41.7 nM (active) in experiment [9].
`CC(C)c1ccccc1Cc1cc(C(=O)Nc2ccc(S(=O)(=O)c3ccccc3C(C)(C)C)cc2)c(O)c(O)c1O`: the Potency in experiment [1] is 7420 nM (active). For the same molecule, the Potency result in [2], in experiment [3], in experiment [4], in experiment [5], in [6] and in experiment [7] was “inactive” each time. In addition, the Potency entry in experiment [8] and in experiment [9] was “inactive” each time.
`CC(C)c1nn(-c2c(Cl)cccc2Cl)c2nc(Cc3ccc(OCCO)cc3)[nH]c(=O)c12`: the Potency in experiment [1] is 20.6 nM (active); in [2] it was 118 nM (active); in experiment [3], 105 nM (active); in [4], 118 nM (active); in experiment [5], 166 nM (active); in experiment [6], 148 nM (active). The Potency is 148 nM (active) in [7]; 105 nM (active) in [8]; 148 nM (active) in experiment [10]; 50.1 nM (active) in experiment [11]; 100 nM (active) in [12].
